# Results published in the supplement of paper PMC8728848.
# The sample as a whole holds a higher share of the strongest signals than the screen did.
# What was measured:
# Test in all cases: glycan array binding signal (z-score within array); higher = stronger binding
# Conditions in all cases: glycan notation: IUPAC condensed, linker removed
# [1] = biological target: GlcNAc(b1-3)Gal(b1-4)GlcNAc(b1-3)Gal(b1-4)GlcNAc(b1-2)Man(a1-3)[GlcNAc(b1-3)Gal(b1-4)GlcNAc(b1-3)Gal(b1-4)GlcNAc(b1-2)Man(a1-6)]Man(b1-4)GlcNAc(b1-4)GlcNAc
# Outline: (§1)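 Arrays were curated from the Consortium for Functional Glycomics database, 3228 in total, and kept only where the protein sequence was available. Binding is expressed as a within-array Z-score. This score was averaged across arrays of the same protein sequence at different concentrations or buffers and across linkers, and negative values can be read as non-binding.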
# [2] = biological target: GlcNAc(b1-3)Gal(b1-4)GlcNAc(b1-3)Gal(b1-4)GlcNAc(b1-3)Gal(b1-4)GlcNAc(b1-2)Man(a1-3)[GlcNAc(b1-3)Gal(b1-4)GlcNAc(b1-3)Gal(b1-4)GlcNAc(b1-3)Gal(b1-4)GlcNAc(b1-2)Man(a1-6)]Man(b1-4)GlcNAc(b1-4)[Fuc(a1-6)]GlcNAc
# Outline: as §1
# [3] = biological target: GlcNAc(b1-3)Gal(b1-4)GlcNAc(b1-3)Gal(b1-4)GlcNAc(b1-3)Gal(b1-4)GlcNAc(b1-2)[GlcNAc(b1-3)Gal(b1-4)GlcNAc(b1-3)Gal(b1-4)GlcNAc(b1-3)Gal(b1-4)GlcNAc(b1-6)]Man(a1-6)[GlcNAc(b1-3)Gal(b1-4)GlcNAc(b1-3)Gal(b1-4)GlcNAc(b1-3)Gal(b1-4)GlcNAc(b1-2)Man(a1-3)]Man(b1-4)GlcNAc(b1-4)[Fuc(a1-6)]GlcNAc
# Outline: as §1
# [4] = biological target: GlcNAc(b1-4)GlcNAc(b1-4)GlcNAc(b1-4)GlcNAc(b1-4)GlcNAc(b1-4)GlcNAc
# Outline: as §1
# [5] = biological target: GlcNAc6S(b1-3)Gal(b1-4)GlcNAc
# Outline: as §1
# [6] = biological target: Kdn(a2-3)Gal(b1-4)GlcNAc
# Outline: as §1
# [7] = biological target: Man(a1-2)Man(a1-6)[Man(a1-3)]Man(a1-6)[Man(a1-2)Man(a1-2)Man(a1-3)]Man
# Outline: as §1
# [8] = biological target: Neu5Ac(a2-3)Gal(b1-3)GlcNAc(b1-2)Man(a1-3)[Neu5Ac(a2-3)Gal(b1-3)GlcNAc(b1-2)Man(a1-6)]Man(b1-4)GlcNAc(b1-4)GlcNAc
# Outline: as §1
# [9] = biological target: Neu5Ac(a2-3)Gal(b1-3)[Fuc(a1-4)]GlcNAc(b1-3)Gal(b1-3)[Fuc(a1-4)]GlcNAc
# Outline: as §1
# [10] = biological target: Neu5Ac(a2-3)Gal(b1-4)GlcNAc(b1-2)[Neu5Ac(a2-3)Gal(b1-4)GlcNAc(b1-6)]Man(a1-6)[Neu5Ac(a2-3)Gal(b1-4)GlcNAc(b1-2)Man(a1-3)][GlcNAc(b1-4)]Man(b1-4)GlcNAc(b1-4)GlcNAc
# Outline: as §1
# [11] = biological target: Neu5Ac(a2-3)Gal(b1-4)GlcNAc(b1-3)Gal(b1-4)GlcNAc(b1-6)[Gal(b1-3)]GalNAc
# Outline: as §1
# [12] = biological target: Neu5Ac(a2-3)[GalNAc(b1-4)]Gal(b1-4)GlcNAc(b1-3)GalNAc
# Outline: as §1
# [13] = biological target: Neu5Ac(a2-6)Gal
# Outline: as §1
# [14] = biological target: Neu5Ac(a2-6)Gal(b1-3)GlcNAc(b1-3)[Gal(b1-4)GlcNAc(b1-6)]Gal(b1-4)Glc
# Outline: as §1
# [15] = biological target: Neu5Ac(a2-6)Gal(b1-4)GlcNAc
# Outline: as §1
# [16] = biological target: Neu5Ac(a2-6)Gal(b1-4)GlcNAc(b1-2)Man(a1-3)Man(b1-4)GlcNAc(b1-4)GlcNAc
# Outline: as §1
# [17] = biological target: Neu5Ac(a2-6)Gal(b1-4)GlcNAc(b1-2)Man(a1-3)[Neu5Ac(a2-6)Gal(b1-4)GlcNAc(b1-2)Man(a1-6)]Man(b1-4)GlcNAc(b1-4)GlcNAc
# Outline: as §1
# [18] = biological target: Neu5Ac(a2-6)Gal(b1-4)GlcNAc(b1-3)Gal(b1-4)GlcNAc(b1-3)Gal(b1-4)GlcNAc(b1-2)Man(a1-3)[Neu5Ac(a2-6)Gal(b1-4)GlcNAc(b1-3)Gal(b1-4)GlcNAc(b1-3)Gal(b1-4)GlcNAc(b1-2)Man(a1-6)]GalNAc
# Outline: as §1
# [19] = biological target: Neu5Ac(a2-6)Gal(b1-4)GlcNAc(b1-3)GalNAc
# Outline: as §1
# [20] = biological target: Neu5Ac(a2-6)Gal(b1-4)GlcNAc(b1-6)[Gal(b1-3)]GalNAc
# Outline: as §1
# [21] = biological target: Neu5Ac(a2-6)GalNAc
# Outline: as §1
# [22] = biological target: Neu5Ac(a2-6)GlcNAc(b1-4)GlcNAc(b1-4)GlcNAc
# Outline: as §1
# [23] = biological target: Neu5Ac(a2-8)Neu5Ac
# Outline: as §1
# [24] = biological target: Neu5Ac(a2-8)Neu5Ac(a2-3)Gal(b1-4)Glc
# Outline: as §1
# [25] = biological target: Neu5Ac(a2-8)Neu5Gc(a2-3)Gal(b1-4)GlcNAc
# Outline: as §1
# [26] = biological target: Neu5Gc(a2-3)Gal(b1-4)GlcNAc(b1-3)Gal(b1-4)GlcNAc(b1-2)Man(a1-3)[Neu5Gc(a2-3)Gal(b1-4)GlcNAc(b1-3)Gal(b1-4)GlcNAc(b1-2)Man(a1-6)]Man(b1-4)GlcNAc(b1-4)GlcNAc
# Outline: as §1
# [27] = biological target: Neu5Gc(a2-8)Neu5Gc(a2-6)Gal(b1-4)GlcNAc
# Outline: as §1
binder,measurement,setting,value
"HopZSSI-T (Helicobacter pylori), B5Z6D0 (protein) MGSSHHHHHHSSGLVPRGSHMENLYFQGEDNGFFISAGYQIGEAAQMVKNTGELKKLSDTYENLSNLLTNFNNLNQAVTNASSPSEINAAIDNLKANTQGLTGEKTNSPAYQAVYLALNAAVGLWNVIAYNVQCGPGNSSQQSVTFEGQPGHNSSSINCNLTGYNNGVSGPLSIDNFKQLNQAYQVLQQALKQGVPVLNNTNQKIEVKVTTQTNGQSSKETTTTTTTNDAQTLLQEASKMIDVLTTNCPWVNHNPGQNGGAPWGLIRQECVSGFATEFSAVTSMIKNAQEIVTQAQSLNANQNNQNAPQDFNPYTSADRAFAQNMLNHAQAQAKILELADQMKKDLNTIPSQFITNYLAACRIDGTTPSQGVTNNTWGAGCAYVEETITALNNSLAHFGTQAEQIKQSELLARTILDFRGSLSTLNSTYNSITTTASNTPNSPFLKNLISQSTNPNNPGGLQAVYQVNQSAYSQLLSATQELGHNPFRRIGLISSQT",glycan array binding signal (z-score),[1],1.48
same,glycan array binding signal (z-score),[2],1.5
same,glycan array binding signal (z-score),[3],1.12
same,glycan array binding signal (z-score),[4],-0.476
same,glycan array binding signal (z-score),[5],-0.089
same,glycan array binding signal (z-score),[6],0.049
same,glycan array binding signal (z-score),[7],-0.645
same,glycan array binding signal (z-score),[8],-0.396
same,glycan array binding signal (z-score),[9],-0.391
same,glycan array binding signal (z-score),[10],0.342
same,glycan array binding signal (z-score),[11],0.966
same,glycan array binding signal (z-score),[12],0.891
same,glycan array binding signal (z-score),[13],0.007
same,glycan array binding signal (z-score),[14],-0.472
same,glycan array binding signal (z-score),[15],-0.343
same,glycan array binding signal (z-score),[16],-0.42
same,glycan array binding signal (z-score),[17],-0.19
same,glycan array binding signal (z-score),[18],0.709
same,glycan array binding signal (z-score),[19],0.356
same,glycan array binding signal (z-score),[20],3.23
same,glycan array binding signal (z-score),[21],2.01
same,glycan array binding signal (z-score),[22],-0.141
same,glycan array binding signal (z-score),[23],0.598
same,glycan array binding signal (z-score),[24],-0.031
same,glycan array binding signal (z-score),[25],-0.272
same,glycan array binding signal (z-score),[26],1.53
same,glycan array binding signal (z-score),[27],0.181
